# This is a sample that favours compounds with a hit; in the whole collection about 0.72% have one here.
# RGS4 inh = blocks human RGS4-accelerated GTP hydrolysis; Potency, µM (top dose mostly 114 µM), for inactives: top-dose activity change, negative = inhibition, usual class: inhibitors; actives 0.039% (n = 390,000); AID 504845; Transcreener GDP fluorescence polarization, RGS4-accelerated GTP hydrolysis; P49798; also: potency is read from the fitted curve at half-maximal effect; nearly all actives have a fitted effect of over 75% in size
#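 MLSMR compounds (23 nl, pin-transferred) preincubated 10 min at room temperature with a 500nM (2x) first reagent, then RGS4 at 900nM (2x) plus Transcreener GDP mix added; fluorescence polarization (620/688 nm) read before and after 90 min at 30 °C.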
# Six1-Eya2 inh = blocks human Six1 binding to Eya2; AlphaScreen GST-Six1/His-Eya2 binding, biochemical; stronger effect = lower value; AID 651725; activity change, % (test concentration not listed); actives 0.56% (n = 360,000); Q15475+O00167; in the data active = activity change below about -65%; inconclusive = mostly about -30% to -63%
#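 AlphaScreen luminescence read after one hour at 37 °C in darkness. Pin-transferred compounds met GST-Six1 and His-Eya2 protein (5X stock 250 nM/500 nM) plus glutathione donor and Ni-chelate acceptor beads (5X, 50 ug/mL).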
# Eya2 phos inh = blocks the phosphatase activity of human Eya2 | O00167 | recombinant Eya2, OMFP fluorescence dephosphorylation (OMFP is methylfluorescein phosphate) | Potency, µM (doses to about 76.9 µM), for inactives: top-dose activity, negative = inhibition, most hits filed as inhibitors | actives 0.006% (n = 330,000); also: potency is read from the fitted curve at half-maximal effect
#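 Eya2 (0.2 uM) preincubated 10 min at ambient with compound, then OMFP substrate added at 50 uM; 10 min reaction in 50 mM HEPES pH 7.5, 50 mM NaCl, 5 uM MgCl2, 0.05% BSA, 1 mM DTT. Fluorescence read at Ex 485/Em 525 nm.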
# USP2a block = inhibitors of human ubiquitin-specific protease USP2a. USP2 core, Ub-CHOP2 coupled fluorogenic reporter, 485/531. Potency, µM (titrated, usually from 38.3 µM), without a hit: at the top dose activity change, negative = inhibition, usual class: inhibitors. actives 0.01% (n = 330,000). AID 463254;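 also: potency is read from the fitted curve at half-maximal effect; plate controls were DMSO wells for no effect and full inhibition by NEM control for full effect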
# Target sequence (O75604 whole entry, looked up): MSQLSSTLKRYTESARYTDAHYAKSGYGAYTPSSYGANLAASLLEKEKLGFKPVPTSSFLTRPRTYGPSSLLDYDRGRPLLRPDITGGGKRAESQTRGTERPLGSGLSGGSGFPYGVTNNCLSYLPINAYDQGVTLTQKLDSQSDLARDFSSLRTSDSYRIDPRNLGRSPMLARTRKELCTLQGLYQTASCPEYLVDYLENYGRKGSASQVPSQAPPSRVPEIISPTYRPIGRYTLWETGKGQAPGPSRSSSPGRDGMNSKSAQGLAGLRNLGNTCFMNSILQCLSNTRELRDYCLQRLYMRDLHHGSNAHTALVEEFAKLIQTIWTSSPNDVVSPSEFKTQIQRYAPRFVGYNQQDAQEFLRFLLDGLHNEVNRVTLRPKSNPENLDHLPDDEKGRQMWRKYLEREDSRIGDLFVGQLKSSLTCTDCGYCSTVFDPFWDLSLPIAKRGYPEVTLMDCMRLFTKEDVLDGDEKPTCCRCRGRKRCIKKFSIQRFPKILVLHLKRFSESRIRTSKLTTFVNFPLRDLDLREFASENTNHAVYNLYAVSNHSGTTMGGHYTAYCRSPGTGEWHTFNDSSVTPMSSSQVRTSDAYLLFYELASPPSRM
#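 Deubiquitinase activity read as fluorescence (485/531 nm) after Ub-CHOP2 cleavage activates the enterokinase reporter on its substrate; USP2 core 10nM, Ub-CHOP2 and substrate 25nM each, 30min compound preincubation then 60min RT; data normalized to NEM, curves fitted.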
# CtBP-E1A inh = blocks the CtBP interaction with E1A; AlphaScreen GST-E1A/His-CtBP binding, 1536-well; stronger effect = lower value; activity change, % (concentration not given with the values); actives 0.49% (n = 340,000); AID 651724; in the data active = activity change below about -65%; inconclusive = mostly about -30% to -63%
#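 In 5 uL wells, 23 nL compound meets equimolar GST-E1A and His-CtBP (5X stock 125 nM each) for 2 h, 37 °C. Beads (5X, 50 ug/mL) then 1 h, 37 °C, dark.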
# PI4K2A block = PI4K2A (human) kinase inhibition | Q9BTU6 | purified PI4K2A, ADP-Glo luminescence, 1 h; stronger effect = lower value | activity change, negative = inhibition, % at 76.9 µM | actives 0.13% (n = 420,000) | AID 1346378; in the data active = activity change below about -50%; inconclusive = mostly about -30% to -49%;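 also: -100% = wells without enzyme as full effect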
#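 In this quantitative HTS, ADP production by PI4K2A was quantified luminescently after 1 h at ambient temperature; 100 microM adenosine served as plate-quality control.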
# * hit, by the source's call; i = inactive; ? = inconclusive; nt = not tested or not shown; ! = a repeat was not active; [ ] = another dose, or the depositor's remark. Unless noted, calls follow the shape of the dose curve; as a rule, active = well fitted curve in the direction sought with a large enough effect; inconclusive = small, poorly fitted or top-dose-only effect, or another doubt; inactive = no such curve, though single readings can be large; an effect the other way counts as inactive or inconclusive. Unless noted, % is scaled to controls: 0 for no effect and ±100 for the full control effect.
SMILES,RGS4 inh,Six1-Eya2 inh,Eya2 phos inh,USP2a block,CtBP-E1A inh,PI4K2A block
O=C(CCS(=O)(=O)c1nc(-c2ccc3c(c2)OCO3)cc(C(F)(F)F)n1)Nc1ccccc1C(F)(F)F,-21%,nt,nt,nt,nt,-2
COc1ccc(/C=C\c2nc(=O)c3ccccc3o2)cc1,-15%,15,14%,-2%,-69*,8
CCc1ccccc1NC(=O)c1sc2nc3n(c(=O)c2c1C)CCC3,9%,nt,nt,nt,nt,1
COc1cccc(CN(C(=O)c2cccc(C)c2)C2CCS(=O)(=O)C2)c1 (stereo unspecified),23%,nt,nt,nt,nt,0
COc1ccc(NC(=O)CSc2n[nH]c(-c3ccccn3)n2)cc1,2%,-92*,24%,4%,-79*,-3
CCCCNC(=O)C1C(c2ccc(OC)cc2)=Nc2ccccc2N1C(=O)c1cccnc1 (stereo unspecified),nt,0,nt,nt,-1,-5
CN(C)c1ccc(N=Nc2ccccc2Br)cc1,25%,-87*,0%,3%,-90*,-4
COc1ccc(N2CCC(CNC(=S)Nc3cc(C)cc(C)c3)C2)cc1 (stereo unspecified),-26%,-66*,11%,-2%,-70*,11
Cc1cc(CCCOc2c(C)cc(-c3noc(C(F)(F)F)n3)cc2C)on1,nt,nt,nt,nt,nt,-1
Nc1ccccc1N=Nc1ccccc1N,-15%,?,1%,0%,-79*,-9
COc1ccccc1N1CCN(CCN(C(=O)C2CCCCC2)c2ccccn2)CC1,-5%,-7,4%,0%,0,-65*!
O=C(O)c1ccc(NC2=C/C(=N/S(=O)(=O)c3cccs3)c3ccccc3C2=O)cc1,nt,?,nt,nt,?,-52*
CC(Oc1ccc(Br)cc1)C(=O)Nc1nc(-c2ccccn2)cs1 (stereo unspecified),-38%,-73*,1%,3%,?,-5
O=C(CSc1n[nH]c(-c2ccccn2)n1)Nc1ccccc1F,12%,-92*,1%,-3%,1,-12
O=C(CSc1n[nH]c(-c2cccnc2)n1)Nc1ccccc1,10%,-2,-3%,0%,11,-12
COc1ccc(OC)c(NC(=O)CSc2ncnc3sc(C)cc23)c1,-44%,?,nt,nt,-73*,1
Nc1c(C(=O)O)ccc2c1C(=O)c1ccccc1C2=O,-22%,-28,6%,-6%,?,-17
CCN(CC)c1ccc(Nc2cc3n(c(=O)n2)CCc2cc(OC)c(OC)cc2-3)cc1,-4%[56.9 µM],?,-9%,-9%,-84*,4
COc1ccc2nc(C)cc(SCC(=O)N/N=C/c3ccccc3)c2c1,-39%,?,1%,2%,-21,-1
CC1CC(=O)NN=C1c1ccc(NCC(C)(C)NCC(O)COc2cc(Cl)ccc2C#N)cc1 (stereo unspecified),nt,nt,nt,nt,nt,0
COC(=O)/C(=C1/Oc2cc(C)oc(=O)c2S1)C(F)(F)F,-26%,?,-27%,2%,-83*,-19
O=[N+]([O-])c1cc(Cl)c(O)c2ncccc12,-2%,-80*,-15%,-3%,-91*,-10
Cc1ccc(OCCn2c(CCNC(=O)C3CCCCCC3)nc3ccccc32)cc1,nt,nt,nt,nt,nt,-7
Cc1nc(C)c(C(=O)N/N=C/c2cc(Br)ccc2O)s1,3%,?,-1%,-8%,-84*,7
N[C@@H](CCC(=O)N[C@@H](CS)C(=O)NCC(=O)O)C(=O)O,nt,nt,nt,nt,nt,i
SMILES,RGS4 inh,Six1-Eya2 inh,Eya2 phos inh,USP2a block,CtBP-E1A inh,PI4K2A block
O=C(N/N=C/c1cc(Br)ccc1OC(=O)c1ccc(Br)cc1)c1ccncc1,-8%,-79*,-5%,2%,-91*,3
C(=C\c1ccc2ccccc2n1)/c1ccccc1,1%,3,-14%,-7%,nt,?
Cc1nc2nc(CNC(=O)c3cccc(F)c3)nn2c(C)c1CCC(=O)Nc1cccc(Cl)c1,-28%,nt,nt,nt,nt,-2
Fc1cccc(Cc2c(C3CCCCC3)nc3c4ccccc4ccn23)c1,nt,5,nt,nt,-1,-11
COc1cccc(C(NC(C)=O)c2nc(-c3ccccc3C)cs2)c1 (stereo unspecified),nt,4,nt,nt,1,3
Cc1nn(C)c(C)c1CN(Cc1nc(-c2ccc(F)cc2F)oc1C)C1CC1,20%,-3,-1%,-6%,-1,-20
Cc1ccc(C)c(NC(=O)CCC(=O)N/N=C/c2cc([N+](=O)[O-])ccc2O)c1,-50%,-86*,9%,-3%,nt,-5
COCc1cc(C)nc(OCC(=O)N/N=C/c2ccc(O)cc2O)c1C#N,-8%,-84*,1%,3%,-88*,1
Cc1ccsc1/C=N/Nc1nc(=O)[nH]nc1C,-2%,-83*,-13%,-3%,-94*,-71*
CSc1nc(N)n2nc(C)cc2n1,nt,-89*,nt,nt,-92*,-4
Cc1ccc(S(=O)(=O)Nc2cccc3ncccc23)s1,-7%[11.4 µM],-86*,10%,1%,-81*,-11
COc1cccc(CNc2ccc3nc(-c4ccc(N)cc4)c(OC)n3n2)c1,38µM*!,nt,nt,nt,nt,nt
Oc1c(Cl)cc(Cl)cc1CNc1ccc(Br)cn1,19%,-70*,2%,-1%,-75*,4
COc1ccc(C(=O)O/N=C(\N)c2ccccn2)cc1,-20%,-13,3%,-1%,-5,-90*
COc1ccc(/C=N/NC2=NS(=O)(=O)c3ccccc32)cc1,2%,-4,5%,-7%,nt,-5
Cc1ccc(-c2ccc(CCC(=O)O)n2-c2ccc(C(C)C)cc2)cc1,-31%,nt,nt,nt,nt,-4
COc1ccc(C(=O)NNC(=O)c2ccccn2)cc1,2%,-9,3%,-1%,nt,-85*
Cc1ccc(C2OCC3(CO2)COC(c2ccc(C)cc2)OC3)cc1 (stereo unspecified),7%,10,2%,1%,0,-5
CN1CCN(c2nc(-c3ccccn3)nc3ccccc23)CC1,-18%,?,7%,0%,?,-12
CCOC(=O)c1cnc(Nc2nc3ccccc3o2)nc1CN1CCN(C)CC1,?,-87*,8%,4%,-85*,-5
C/C(=N\OCC(=O)N/N=C/c1ccccc1O)c1cccs1,24%,?,-14%,2%,-67*,-5

# Screens deposited in PubChem BioAssay by National Center for Advancing Translational Sciences (NCATS).
